According to PubChem BioAssay:
Activity calls are given as the source filed them.

Test: basal S. cerevisiae growth modulation, no modifier, primary screen, OD600, strain BY4716, 24 h, basal condition (AID 1173)
Details: OD600, 24 h, higher = more signal, called active from +8 up or from −8 down

z-score, inactive:
CN(C)CCCNC(=O)[C@@H]1c2ccccc2C(=O)N(Cc2ccccc2)[C@H]1c1ccc(CO)cc1 0.0396, COc1ccc([Si](C)(C)[C@H]2[C@H](CC(=O)N3CCC[C@H]3CO)O[C@@]3(C(=O)N(Cc4cccc(N5C(=O)COc6ccccc65)c4)c4ccccc43)[C@@H]2C)cc1 -1.16, C=CC[C@]1(C(=O)NCc2ccccc2)N=C(c2ccc(OCCCO)cc2)O[C@H]1c1ccccc1 -0.127, COC(=O)[C@@]1(Cc2ccc(F)cc2)[C@H]2c3cc(C(=O)N(C)C)n(Cc4ccc(OC)c(OC)c4)c3C[C@H]2CN1C(=O)c1ccccc1 -0.0211, O=C(CS)NCCCCCNC(=O)[C@H]1C[C@H]2C(=O)N3CCC[C@H]3C(=O)N2[C@H]1c1cccc(OCCO)c1 -0.358, Cn1cccc1C(O)C1C=CC2C(=O)NC(=O)C2N1Nc1ccccn1 (configuration not stated) 0.784, O=C1O[C@@H](c2ccccc2)[C@@H](c2ccccc2)N2[C@@H](c3ccc(OCCO)cc3)[C@]3(C(=O)Nc4ccccc43)[C@@H](C(=O)N3CCN(c4ncccn4)CC3)[C@H]12 0.944, COC(=O)c1c(CC[C@@H](CO)NC(=O)N[C@H](Cc2ccccc2)Cn2cc(-c3ccccc3N)nn2)oc(C(C)=O)c1C(=O)OC -1.2, COC(=O)[C@@H]1N=C(c2ccc(OCCCO)cc2)O[C@@H]1c1ccccc1N=[N+]=[N-] -4.88, CCOC(=O)C1=CC[C@H]2C(=O)N(CC)C(=O)[C@@H]12 1.31, C=C(/C(=C/C[C@H](OC(C)=O)c1ccc(OCCO)cc1)c1cnc2ccccc2c1)C(C)C -1.34, N#Cc1ccc(NN2C(C(O)c3cc(C(F)(F)F)cc(C(F)(F)F)c3)C=CC3C(=O)N(c4ccccc4)C(=O)C32)cc1 (configuration not stated) -0.102, COCCOC(=O)N1C(=O)[C@@]2(c3cc(C#CCNC(N)=O)ccc31)[C@H](c1ccccc1OCCO)N1[C@H](c3ccccc3)[C@H](c3ccccc3)OC(=O)[C@H]1[C@@H]2C(=O)N1CCN(c2ncccn2)CC1 0.353, CC(C)[Si]1(C(C)C)O[C@@H](c2ccccc2)c2cc(C3CC3)nc(-c3ccccc3)c21 0.0055, COc1ccc([Si](C)(C)[C@@H]2[C@@H](CC(=O)N3CCC[C@H]3CO)O[C@]3(C(=O)N(Cc4cccc(N5CCC5=O)c4)c4ccccc43)[C@H]2C)cc1 -0.0905, CN(C)c1ccc(C(O)C2C=CC3C(=O)N(c4ccccc4)C(=O)C3N2Nc2ccccc2F)cc1 (configuration not stated) -1.77, CCCCCN1CC=CC23O[C@@H]4C=CCOC(=O)[C@@H]4[C@H]2C(=O)N(CCCCCCO)[C@@H]3C1=O (some centres not stated) 0.428, CC(C)(C)OC(=O)CC[C@]1(C(N)=O)COC(c2ccc(OCCCO)cc2)=N1 0.0462, CC(C)(C)OC(=O)CC[C@]1(C(=O)NCc2ccccc2)N=C(c2ccc(OCCCO)cc2)O[C@H]1c1ccccc1 0.69, COc1ccc(CCNC(=O)[C@@H]2c3ccccc3C(=O)N(c3ccc(C)cn3)[C@H]2c2ccc(CO)cc2)cc1 -0.742, CC1CC/C=C\[C@H]2OC34C=CCN(Cn5nnc6ccccc65)C(=O)[C@H]3N(CCO)C(=O)[C@@H]4C2C(=O)O1 (some centres not stated) -0.895, C[N+](C)(C)CCCCCCNC(=O)[C@@H]1C[C@@H]2C(=O)N3CCC[C@H]3C(=O)N2[C@@H]1c1cccc(OCCO)c1 -0.887, CN1C(=O)[C@@]2(CCC(=O)OC(C)(C)C)N=C(c3ccc(OCCCO)cc3)O[C@H]2c2ccccc21 -1.04, COCC1=C2[C@@H](CCc3ccccc3)OB(O)C[C@@H]2n2c(=O)n(-c3ccccc3)c(=O)n2C1 -1.24, CCCCC(=C=CC[C@H](O)c1ccccc1OCCO)C[C@H](O)COCc1ccccc1 -1.18, COCCOC(=O)N1C(=O)[C@@]2(c3cc(C#CCNC(N)=O)ccc31)[C@H](c1ccc(O)cc1)N1[C@H](c3ccccc3)[C@H](c3ccccc3)OC(=O)[C@H]1[C@@H]2C(=O)N1CCCCCCC1 1.01, CC(C)NC(=O)[C@@H]1c2ccccc2C(=O)N(CC23CC4CC(CC(C4)C2)C3)[C@H]1c1ccc(CO)cc1 -1.23
